High-throughput results deposited in PubChem by Johns Hopkins Ion Channel Center.
KCNQ2 block: rat KCNQ2 potassium channel inhibitors, primary screen, cell-based, CHO-K1, FluxOR thallium flux, B-score; Potassium voltage-gated channel subfamily KQT member 2 (Rattus norvegicus), O88943; 20 min; stronger effect = lower value; 310,000 tested, 1.1% active; B-score at 10 µM;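 active means fluorescence ratio B-score at most minus 3 library SDs, with starting brightness B-score within 2 library SDs, cut at about -5.5 in these data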
KCNQ2 pot: potentiators of rat KCNQ2 potassium channel; Potassium voltage-gated channel subfamily KQT member 2 (Rattus norvegicus), O88943; CHO-K1 KCNQ2, FluxOR thallium flux fluorescence; stronger effect = higher value; B-score at 10 µM; 310,000 tested, 0.54% active; AID 2239, 2010;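 active means fluorescence ratio B-score at least 3 SD of library B-scores, with initial fluorescence B-score within 3 of them, cut at about 5.3 in these data; same plate scores as AID 2156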;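 further: B-score of peak minus minimum over baseline fluorescence ratio after K+ and Tl+ stimulus; positive B-score means potentiation of KCNQ2 with more thallium influx and brighter signal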
Kir21 conf inh: mouse Kir2.1 channel blockers, retest, confirmation, cell-based, FluxOR thallium flux, duplicate; shares compounds with KCNQ2 pot; Kir2.1-expressing cells, FluxOR thallium flux fluorescence; stronger effect = lower value; Tl flux remaining, % of negative control (stronger effect = lower value), % at 10 µM; 2,300 tested, 41% active; AID 2032, 2009;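 active means Primary-screen hit whose thallium flux fell at least 3 control SD below untreated wells in both duplicates, with normal baseline fluorescence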;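 further: 0% = blank wells without stimulus and 100% = stimulated no-compound controls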
HEK293 Tl flux: counter-screen for Kir2.1 inhibitors: effect in parental HEK293 cells; shares compounds with KCNQ2 pot; FluxOR thallium flux fluorescence; 0% = unstimulated blank wells; FluxOR signal as % of negative control (100 = no effect), % at 10 µM; 2,300 tested, 19% active; AID 2105;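 active means dye signal at least 3 control SD above or below untreated wells in both duplicates, raw fluorescence within 3, either direction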;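 further: percent is based on the flux ratio of peak minus minimum fluorescence over baseline F0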
CHO-K1 ctr: nonspecific thallium flux increase in parental CHO-K1, confirmation, counter-screen for KCNQ2 potentiator project, cell-based, FluxOR thallium flux, duplicate; shares compounds with KCNQ2 pot; parental CHO-K1 cells, FluxOR thallium flux fluorescence; zero = vehicle mean+3SD, 100% = vehicle-minus-blank window; AID 2282, 2010; 1,200 tested, 43% active; activity increase over 3SD of controls, % at 10 µM;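 active means signal rise of at least 3 SD above the untreated control mean, in both duplicate wells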;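 further: counter screen of KCNQ2 potentiator hits so any rise reflects channel-independent effects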
KCNQ1 pot spec: human KCNQ1 channel potentiation off-target, confirmation, selectivity assay for KCNQ2 potentiator project, cell-based, CHO, FluxOR thallium flux; shares compounds with KCNQ2 pot; CHO KCNQ1 stable, FluxOR thallium flux fluorescence; beyond 3SD, as % of vehicle-control signal; activation over 3SD threshold, % at 10 µM; 1,200 tested, 28% active; AID 2283, 2010;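 active means fluorescence ratio rise of at least 3 SD of vehicle wells above their mean, in both replicate wells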;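 further: 0% = vehicle mean plus 3 SD and 100% = vehicle minus unstimulated blank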
KCNQ2 pot conf: rat KCNQ2 channel potentiators, confirmation, cell-based, CHO, FluxOR thallium flux, duplicate; shares compounds with KCNQ2 pot; CHO-KCNQ2 cells, FluxOR thallium flux fluorescence; 1,200 tested, 68% active; potentiation, less the hit threshold, % at 10 µM;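 active means fluorescence ratio rising 3 SD or more over the vehicle control mean in both replicates, plus primary screen hit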;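 further: peak minus minimum thallium fluorescence divided by baseline after K/Tl stimulus; 0% = vehicle mean plus 3 SD and 100% = vehicle minus unstimulated blank difference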
Kir2-1 sel: mouse Kir2.1 channel activation off-target, confirmation, selectivity assay for KCNQ2 potentiator project, cell-based, HEK293, FluxOR thallium flux; shares compounds with KCNQ2 pot; HEK293 Kir2.1, FluxOR thallium flux fluorescence; activity over 3SD threshold, % at 10 µM; 1,200 tested, 2% active; AID 2345, 2010;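 active means fluorescence ratio rise of at least 3 SD above the vehicle-control mean, seen in both replicates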;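 further: 0% = vehicle mean plus 3 SD and 100% = vehicle minus no-stimulus blank window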
KCNQ2 W236L pot: potentiators of retigabine-insensitive KCNQ2 W236L, mechanism study for KCNQ2 potentiator project, cell-based, rat KCNQ2 W236L, CHO, automated patch clamp | shares compounds with KCNQ2 pot | automated patch clamp current | current increase over 3SD of negative controls (%), stronger effect = higher value, % at 25 µM | 940 tested, 10% active | AID 2558, 2010;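 active means current increase at least 3 SD of the untreated controls above them in both duplicate recordings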
Target sequence (O88943 whole entry W236L, looked up): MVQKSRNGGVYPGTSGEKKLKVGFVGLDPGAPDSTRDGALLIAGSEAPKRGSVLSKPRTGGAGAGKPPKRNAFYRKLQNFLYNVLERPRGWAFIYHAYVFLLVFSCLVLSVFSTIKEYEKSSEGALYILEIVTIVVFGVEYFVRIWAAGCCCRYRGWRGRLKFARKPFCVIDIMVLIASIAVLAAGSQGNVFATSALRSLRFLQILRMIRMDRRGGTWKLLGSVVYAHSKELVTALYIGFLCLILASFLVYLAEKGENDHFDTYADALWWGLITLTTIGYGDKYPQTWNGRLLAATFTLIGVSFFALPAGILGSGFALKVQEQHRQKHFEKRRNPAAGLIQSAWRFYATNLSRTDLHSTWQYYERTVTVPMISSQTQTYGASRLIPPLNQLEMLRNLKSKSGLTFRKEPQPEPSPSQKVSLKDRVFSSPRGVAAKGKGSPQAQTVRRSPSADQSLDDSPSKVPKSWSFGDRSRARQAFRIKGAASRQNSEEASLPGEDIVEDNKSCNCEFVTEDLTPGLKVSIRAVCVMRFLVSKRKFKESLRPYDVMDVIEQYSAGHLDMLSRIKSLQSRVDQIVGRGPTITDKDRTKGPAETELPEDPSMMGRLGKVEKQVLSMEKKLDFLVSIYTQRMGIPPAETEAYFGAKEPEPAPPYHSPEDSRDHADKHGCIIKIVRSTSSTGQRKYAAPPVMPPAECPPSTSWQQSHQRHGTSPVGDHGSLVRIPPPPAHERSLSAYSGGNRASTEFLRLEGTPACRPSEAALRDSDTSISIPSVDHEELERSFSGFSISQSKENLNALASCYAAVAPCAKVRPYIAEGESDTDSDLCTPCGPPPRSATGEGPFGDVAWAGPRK
* = called active by the depositor; i = inactive; x = not tested or not shown; ! = a repeat was not active. Most compounds without a hit are left out; they make up all but 1.6% or so of the library.

SMILES | KCNQ2 block | KCNQ2 pot | Kir21 conf inh | HEK293 Tl flux | CHO-K1 ctr | KCNQ1 pot spec | KCNQ2 pot conf | Kir2-1 sel | others
Cc1ccc(C)c(C(C)NC(=S)NC2CCCCC2)c1 (configuration not stated) | i | 0.26 | x | x | x | x | x | x
C/C=C/c1ccc(OCCCCN(C)Cc2ccccc2)c(OC)c1 | i | x | 22.5%* | i | x | x | x | x
COc1cc(Cl)c(C)cc1NC(=O)Cc1cccs1 | i | 2.14 | x | x | x | x | x | x
CC(=O)C1=NN(c2ccccc2)C2(S1)S/C(=C\c1ccccc1)C(=O)N2c1ccccc1 (configuration not stated) | i | 1.22 | x | x | x | x | x | x
Cc1onc(-c2c(F)cccc2Cl)c1C(=O)OCC(=O)c1c[nH]c2ccccc12 | i | 6.42* | i | i | -4.6 | -9.6 | -1.3 | -20.9
O=C(NN1CC(C(=O)OCc2ccc(Br)cc2)CC1=O)c1ccccc1 (configuration not stated) | i | 9.73* | i | i | 12.8* | -17.0 | 55.4* | -27.3 | KCNQ2 W236L pot=3.6%*
CC(=O)Nc1ccc(S(=O)(=O)N/N=C/c2ccc(C)s2)cc1 | i | 0.14 | x | x | x | x | x | x
O=C1NC(c2ccccc2)=C(c2nc3ccccc3s2)C(c2ccc(F)cc2)N1 (configuration not stated) | i | 8.72* | i | i | 74.1* | -1.7 | 21.2* | -28.1 | KCNQ2 W236L pot=33.9%*
O=C(c1c[nH]c(C(=O)C(Cl)(Cl)Cl)c1)c1ccc(F)cc1Cl | i | 6.62* | i | i | -4.5 | -20.0 | 4.6* | -40.1 | KCNQ2 W236L pot=i
O=C(CSc1ccccc1)NCC1(N2CCCCC2)CCCCC1 | i | 0.01 | x | x | x | x | x | x
CCCCNCc1cc(Br)c(OCC(=O)NCc2ccccc2)c(OC)c1 | i | x | x | x | x | x | x | x
COCCNC(=O)C(c1ccc(C)o1)N(C(=O)C(=O)NC1CCCCC1)c1ccc(F)cc1 (configuration not stated) | i | x | x | x | x | x | x | x
COc1cc(OC)cc(-c2nnc(Nc3nc4c(F)cccc4s3)o2)c1 | i | 3.3 | x | x | x | x | x | x
N/C(=N\OS(=O)(=O)c1ccc(Br)cc1)c1ccncc1 | i | 5.61* | i | i | 23.9* | -16.3 | -4.9 | -46.9
O=C(N/N=C/c1cccnc1)c1cc(Br)ccc1O | i | x | x | x | x | x | x | x
O=C(Nc1ncc(Br)s1)C(Cc1ccccc1)n1cccc1 (configuration not stated) | i | 7.31* | i | 188.0%* | -4.4 | -5.1 | 8.5* | -28.8 | KCNQ2 W236L pot=i
CC(NC(=O)C(=O)NCCc1c[nH]c2ccccc12)c1ccccc1 (configuration not stated) | i | 0.09 | x | x | x | x | x | x
CCCCN1C(=O)/C(=C2\SC(N3CCCCC3)=NC2=O)c2ccccc21 | i | 0.48 | x | x | x | x | x | x
CCc1ccc(O)c(N=Cc2ccccc2O)c1 | i | x | x | x | x | x | x | x
CCOc1cc(CNCCO)cc(Br)c1OCc1ccccc1 | i | x | i | i | x | x | x | x
O=C(Nc1ncc([N+](=O)[O-])s1)c1cccs1 | i | 7.7*! | i | i | 3.5* | -14.3 | -19.3 | -31.8
COc1cc(C(C[N+](=O)[O-])c2c(N)n(C)c(=O)n(C)c2=O)ccc1O (configuration not stated) | i | x | x | x | x | x | x | x
CCCCOc1c(Br)cc(/C=N/O)cc1OCC | i | x | 74.0%* | i | x | x | x | x
